# Reference: PubChem BioAssay
# The source made the active and inactive calls. Unless noted, no rule for the calls is given here.
# How the values were obtained:
# [1] = compounds binding Alexa647 anti-His antibody – biochemical, small-molecule microarray, 635 nm fluorescence, artefact control for SMM control protein annotation, primary screen (AID 1128); conditions: higher = more signal;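 also: score merges feature fluorescence with signal-to-noise for each printed compound spot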
# [2] = tested on: Human papillomavirus type 1a E7 protein (residues 1-88); experiment: HPV1a E7 small-molecule binders, primary screen, biochemical, small-molecule microarray, residues 1-88, 635 nm (AID 1129); conditions: small-molecule microarray binding, fluorescence 635 nm; higher = more signal
# [3] = biological target: Focal adhesion kinase 1 (Homo sapiens) (UniProt Q05397); experiment: PTK2 protein binding on printed compound slides – biochemical, small-molecule microarray, 635/667 nm fluorescence, BSA, DTT, primary screen (AID 1130); conditions: 635 nm fluorescence, higher = more signal;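 also: composite of spot emission at 667 nm and signal to noise over triplicate slides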
# [4] = tested on: Fibrinogen (Alexa647-labelled); experiment: Alexa647-fibrinogen binding to printed small molecules – biochemical, small-molecule microarray, 635/667 nm fluorescence, artefact control for SMM control-protein annotation, profiling panel (AID 1131); conditions: fibrinogen-A647 binding fluorescence, higher = more signal;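 also: z-score merges 667 nm fluorescence with per-spot signal-to-noise over triplicate slides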
# [5] = biological target: Follistatin (Homo sapiens) (UniProt P19883); experiment: FST protein binding to printed compounds – biochemical, small-molecule microarray, 635/667 nm fluorescence, primary screen (AID 1132); conditions: 635 nm fluorescence, higher = more signal
# [6] = biological target: Fibroblast growth factor 2 (Homo sapiens) (UniProt P09038); experiment: basic fibroblast growth factor binding to printed compounds – biochemical, small-molecule microarray, 635/667 nm fluorescence, primary screen (AID 1133); conditions: FGF2, fluorescence 635/667, higher = more signal
# [7] = JC-1 mitochondrial potential readout, lung cancer cells – cell-based, A549, JC-1 fluorescence, basal, 24 h, 100 nL, profiling panel (AID 1138); conditions: higher = more signal;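 also: A549 lung adenocarcinoma cells under basal conditions with no added stimulus; test concentration not given here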
# [8] = tested on: Lefty1; experiment: Lefty1 protein binding to printed compounds – biochemical, small-molecule microarray, 635/667 nm fluorescence, primary screen (AID 1139); conditions: fluorescence 635/667, higher = more signal
# [9] = tested on: wheat germ agglutinin (Triticum aestivum), Alexa647-labelled; experiment: Alexa647-WGA lectin binding to printed small molecules – biochemical, small-molecule microarray, 635/667 nm fluorescence, artefact control for SMM control-protein annotation, profiling panel (AID 1140); conditions: WGA-A647 binding, 635 nm fluorescence, higher = more signal;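 also: score merges 667 nm feature emission with signal to noise over triplicate slides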
# [10] = biological target: Luciferin 4-monooxygenase (Photinus pyralis) (UniProt P08659); experiment: inhibition of purified Photinus pyralis luciferase – biochemical, luminescence, purified enzyme, 2006 set, primary screen (AID 1141); conditions: purified firefly luciferase, SteadyGlo luminescence, 30 min; higher = more signal, called active from +8 up or from −8 down;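 also: cell-free assay with purified firefly luciferase at 100 ng per well in PBS; test concentration not given here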
# [11] = tested on: Wnt5a (protein binding on small-molecule microarray); experiment: small molecules binding Wnt5a protein – biophysical, small-molecule microarray, 635/667 nm fluorescence, primary screen (AID 1142); conditions: 635 nm fluorescence, higher = more signal;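 also: fluorescence read at 667 nm with signal to noise per printed feature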
# [12] = ATP-based viability of Huh7 replicon cells – cell-based, CellTiter-Glo luminescence, basal, 48 h, cytotoxicity control for HCV replication inhibitor project, primary screen (AID 1143); conditions: higher = more signal, called active from +8 up or from −8 down;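 also: Huh7 hepatoma cells carrying a hepatitis C replication reporter with no stimulus; test concentration not given here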
# [13] = Pseudomonas biofilm growth suppression – PAO1 strain, BacTiter-Glo luminescence, LB-PBS, primary screen (AID 1144); conditions: P. aeruginosa PAO1 biofilm, 12 h, higher = more signal
# [14] = basal CRE-LacZ reporter activity in PC12 – cell-based, unstimulated, primary screen (AID 1145); conditions: no forskolin, luminescence, 4.5 h, higher = more signal, called active from +8 up or from −8 down
# [15] = forskolin-driven CRE-LacZ activity in PC12 – cell-based, CRE-LacZ reporter, forskolin-stimulated, primary screen (AID 1146); conditions: luminescence, 4.5 h, higher = more signal, called active from +8 up or from −8 down;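 also: PC12 cells with 6xCRE LacZ reporter stimulated by forskolin 10 µM; beta-galactosidase reporter signal reflecting CREB driven transcription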
# [16] = biological target: Streptavidin (Streptomyces avidinii) (UniProt P22629); experiment: compounds binding control protein streptavidin – biophysical, small-molecule microarray, 635/667 nm fluorescence, artefact control for SMM compound annotation, primary screen (AID 1147); conditions: higher = more signal;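 also: signal reflects streptavidin binding to arrayed compounds as a control protein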
# [17] = probe aInhba binding on compound microarray – biochemical, small-molecule microarray, 635/667 nm fluorescence, primary screen (AID 1148); conditions: higher = more signal;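 also: score merges 667nm spot fluorescence with signal-to-noise for antibody binding to printed compounds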
# [18] = biological target: Torsin-1A (Homo sapiens) (UniProt O14656); experiment: TOR1A wild-type binding on microarray – cell lysate, small-molecule microarray, lysate, 635/667 nm, primary screen (AID 1149); conditions: COS7 hTOR1A-WT lysate, 635 nm fluorescence, higher = more signal
# [19] = biological target: Torsin-1A (Homo sapiens) (UniProt O14656); experiment: torsin A mutant lysate binding on microarrays – cell lysate, small-molecule microarray, COS7 lysate, 635/667 nm fluorescence, primary screen (AID 1150); conditions: COS7 hTOR1A mutant lysate, 635 nm fluorescence, higher = more signal;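 also: score pools 667 nm emission and signal to noise measuring lysate protein binding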
# [20] = tested on: Sonic hedgehog protein (Shh); experiment: Sonic hedgehog microarray binding compounds – biochemical, small-molecule microarray, 635/667 nm fluorescence, primary screen (AID 1151); conditions: 635 nm fluorescence, higher = more signal;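 also: Shh protein binding to compounds spotted on small-molecule microarray slides; score combines spot fluorescence intensity with signal-to-noise across triplicate slides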
# Follistatin (Homo sapiens), sequence (P19883 whole entry, looked up): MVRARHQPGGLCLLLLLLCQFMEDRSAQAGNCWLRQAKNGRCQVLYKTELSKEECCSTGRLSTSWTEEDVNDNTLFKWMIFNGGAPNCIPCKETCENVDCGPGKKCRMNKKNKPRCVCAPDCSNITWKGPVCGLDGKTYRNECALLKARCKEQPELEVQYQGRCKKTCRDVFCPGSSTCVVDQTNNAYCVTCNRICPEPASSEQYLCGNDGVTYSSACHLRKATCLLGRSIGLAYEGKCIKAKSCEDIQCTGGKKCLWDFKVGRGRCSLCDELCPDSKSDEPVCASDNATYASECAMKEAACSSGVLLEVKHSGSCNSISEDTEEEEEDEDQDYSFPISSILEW
# Focal adhesion kinase 1 (Homo sapiens), sequence (Q05397 whole entry, looked up): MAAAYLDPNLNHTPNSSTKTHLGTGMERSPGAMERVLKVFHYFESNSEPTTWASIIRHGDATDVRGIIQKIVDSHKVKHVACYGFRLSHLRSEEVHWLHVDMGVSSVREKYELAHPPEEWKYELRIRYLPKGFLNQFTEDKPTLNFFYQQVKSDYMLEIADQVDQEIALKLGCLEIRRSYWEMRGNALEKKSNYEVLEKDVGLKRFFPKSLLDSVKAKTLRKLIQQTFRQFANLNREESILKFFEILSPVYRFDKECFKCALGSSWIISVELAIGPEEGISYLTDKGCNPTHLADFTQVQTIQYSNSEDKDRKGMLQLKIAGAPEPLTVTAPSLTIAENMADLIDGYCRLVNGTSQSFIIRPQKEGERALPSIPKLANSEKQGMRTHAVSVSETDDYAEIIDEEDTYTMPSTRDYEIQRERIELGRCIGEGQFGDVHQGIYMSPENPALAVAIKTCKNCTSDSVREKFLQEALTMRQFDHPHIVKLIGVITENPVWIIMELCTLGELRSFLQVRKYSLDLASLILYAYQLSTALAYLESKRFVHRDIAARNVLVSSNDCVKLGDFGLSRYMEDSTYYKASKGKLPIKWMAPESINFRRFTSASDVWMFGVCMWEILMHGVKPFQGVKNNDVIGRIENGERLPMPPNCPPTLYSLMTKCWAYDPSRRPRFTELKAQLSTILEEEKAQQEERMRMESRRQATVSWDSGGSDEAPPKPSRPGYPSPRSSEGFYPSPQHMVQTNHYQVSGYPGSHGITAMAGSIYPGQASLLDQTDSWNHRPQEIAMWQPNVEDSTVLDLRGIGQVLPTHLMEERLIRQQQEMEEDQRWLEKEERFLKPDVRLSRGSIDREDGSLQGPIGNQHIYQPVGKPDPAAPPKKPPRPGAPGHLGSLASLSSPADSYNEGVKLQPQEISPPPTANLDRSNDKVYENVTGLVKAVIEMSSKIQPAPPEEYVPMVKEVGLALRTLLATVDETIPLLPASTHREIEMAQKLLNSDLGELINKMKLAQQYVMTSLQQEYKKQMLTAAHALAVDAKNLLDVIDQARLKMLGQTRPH
# Streptavidin (Streptomyces avidinii), sequence (P22629 whole entry, looked up): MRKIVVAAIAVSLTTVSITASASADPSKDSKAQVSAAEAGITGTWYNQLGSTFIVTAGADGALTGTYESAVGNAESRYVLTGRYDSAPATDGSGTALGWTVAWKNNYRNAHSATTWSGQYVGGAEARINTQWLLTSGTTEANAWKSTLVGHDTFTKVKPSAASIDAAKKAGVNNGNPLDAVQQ
# Torsin-1A (Homo sapiens), sequence (O14656 whole entry, looked up): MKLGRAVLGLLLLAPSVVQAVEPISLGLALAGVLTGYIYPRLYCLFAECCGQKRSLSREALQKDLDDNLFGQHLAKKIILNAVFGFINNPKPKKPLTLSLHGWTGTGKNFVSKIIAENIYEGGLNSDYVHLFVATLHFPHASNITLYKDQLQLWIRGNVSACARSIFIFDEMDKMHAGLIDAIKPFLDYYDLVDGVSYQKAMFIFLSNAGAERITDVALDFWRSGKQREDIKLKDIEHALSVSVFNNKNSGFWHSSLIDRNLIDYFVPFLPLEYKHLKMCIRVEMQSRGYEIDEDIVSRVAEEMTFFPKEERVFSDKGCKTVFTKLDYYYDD
# Luciferin 4-monooxygenase (Photinus pyralis), sequence (P08659 whole entry, looked up): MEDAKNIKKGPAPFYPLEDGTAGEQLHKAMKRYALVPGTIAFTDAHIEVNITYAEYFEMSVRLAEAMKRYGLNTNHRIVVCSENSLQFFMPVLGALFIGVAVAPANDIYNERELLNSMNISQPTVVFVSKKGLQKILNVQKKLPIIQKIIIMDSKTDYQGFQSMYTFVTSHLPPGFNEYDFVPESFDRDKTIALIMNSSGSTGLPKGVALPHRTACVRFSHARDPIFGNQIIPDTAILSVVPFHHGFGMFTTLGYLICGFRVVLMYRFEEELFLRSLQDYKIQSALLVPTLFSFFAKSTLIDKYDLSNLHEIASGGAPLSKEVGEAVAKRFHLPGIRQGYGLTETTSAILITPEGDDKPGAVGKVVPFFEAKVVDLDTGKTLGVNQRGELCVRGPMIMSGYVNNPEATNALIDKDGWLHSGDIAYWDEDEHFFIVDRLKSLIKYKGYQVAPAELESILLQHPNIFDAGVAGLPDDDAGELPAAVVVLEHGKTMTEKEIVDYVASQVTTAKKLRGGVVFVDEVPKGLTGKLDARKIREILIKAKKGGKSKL
# Fibroblast growth factor 2 (Homo sapiens), sequence (P09038 whole entry, looked up): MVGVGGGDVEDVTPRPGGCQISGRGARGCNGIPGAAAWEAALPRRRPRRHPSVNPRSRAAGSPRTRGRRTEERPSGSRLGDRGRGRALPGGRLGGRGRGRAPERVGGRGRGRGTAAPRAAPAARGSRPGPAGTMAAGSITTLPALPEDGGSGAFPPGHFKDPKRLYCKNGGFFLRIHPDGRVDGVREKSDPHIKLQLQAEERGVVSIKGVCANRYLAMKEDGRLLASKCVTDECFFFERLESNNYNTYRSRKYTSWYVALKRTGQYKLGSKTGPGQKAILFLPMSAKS
SMILES,composite z-score [1],composite z-score [2],composite z-score [3],composite z-score [4],composite z-score [5],composite z-score [6],z-score [7],composite z-score [8],composite z-score [9],z-score [10],composite z-score [11],z-score [12],z-score [13],z-score [14],z-score [15],composite z-score [16],composite z-score [17],composite z-score [18],composite z-score [19],composite z-score [20]
CCOC(=O)[C@H](Cc1ccccc1)NC(=O)CCC1CC(OC(=O)NCCc2ccc(F)cc2)CC2(CCCC(COC(=O)NCCc3ccc(Cl)cc3)O2)O1 (stereo not given in full),1.03,1.09,0.671,0.832,0.326,0.996,0.699,0.583,0.105,0.361 (inactive),0.108,-0.0147 (inactive),-0.288 (inactive),-0.526 (inactive),0.483 (inactive),0.391,-0.0494,0.371,0.837,0.726
O=C1OCCC=C1C(O)CCc1ccccc1 (stereo not given),-0.139,0.638,-0.226,0.913,0.347,0.332,-0.602,0.299,0.412,0.151 (inactive),0.0626,0.104 (inactive),1.15 (inactive),0.196 (inactive),0.571 (inactive),0.992,-0.0562,-0.0693,0.0478,0.316
C=COC[C@@H]1CN2[C@@H](CC[C@@H](C)[C@@H]2c2ccc(Br)cc2)C(=O)O1,-0.559,0.151,0.18,0.212,0.0793,-0.285,-1.25,0.0005,-0.0681,0.49 (inactive),-0.219,-2.67 (inactive),-1.06 (inactive),6.83 (inactive),-0.544 (inactive),-0.505,-0.253,0.348,-0.051,-0.211
COC(=O)CC=C[C@@H](C)[C@@H](C=NO[C@@H](C)c1cn([C@H](CO)Cc2ccccc2)nn1)NS(=O)(=O)c1ccc(C)cc1,1.56,0.332,0.265,0.982,0.95,0.459,-0.517,0.681,0.0187,-1.28 (inactive),0.062,-0.35 (inactive),0.606 (inactive),3.99 (inactive),-0.0697 (inactive),0.0525,0.0928,0.945,0.997,0.685
CCOC(=O)[C@H](CC(C)C)NC(=O)CCC1CC(OC(=O)NCCc2ccc(F)cc2)CC2(CCCC(COC(=O)NCC3CCCCC3)O2)O1 (stereo not given in full),0.183,0.579,-0.124,0.623,0.51,0.631,-0.506,0.803,0.676,0.997 (inactive),0.0548,0.791 (inactive),0.239 (inactive),0.381 (inactive),0.868 (inactive),1.42,-0.148,-0.0001,0.915,0.648
O=C1C[C@@H](O)[C@@H](O)[C@@H]2[C@@H]3C(=O)N(C[C@@H]4CCCO4)C(=O)[C@@H]3CC[C@@H]12,0.318,0.476,0.181,0.517,0.848,0.657,0.52,0.42,0.208,-0.658 (inactive),0.191,0.149 (inactive),-0.213 (inactive),0.246 (inactive),0.287 (inactive),0.622,0.0956,0.232,0.206,0.678
COc1ccc(O[C@H]2C=C[C@@H](c3ccccc3)O[C@@H]2COC(=O)CCC(C)=NOC[C@@H](O)[C@H]2O[C@@H]3OC(C)(C)O[C@@H]3[C@H]2O)cc1,0.977,0.835,0.179,0.536,0.697,0.439,-0.206,0.334,-0.13,0.302 (inactive),0.383,-0.119 (inactive),-0.108 (inactive),-1.14 (inactive),-0.866 (inactive),1.15,-0.0963,0.624,0.891,1.14
Cc1ccc(S(=O)(=O)N[C@H]2COC(=O)CC=C[C@H](C)[C@@H](NS(=O)(=O)c3ccc(C)cc3)COC(=O)CC=C[C@@H]2C)cc1,-0.308,0.42,0.106,0.129,0.471,0.647,-0.617,0.556,0.0337,0.846 (inactive),-0.11,-0.591 (inactive),-0.681 (inactive),-0.008 (inactive),0.556 (inactive),1.17,-0.0645,0.649,0.741,0.483
Cn1c(=O)n2n(c1=O)[C@H]1[C@H](O)[C@@H]3O[C@@H]3C(=O)[C@H]1CC2,-0.0542,0.827,-0.515,0.289,0.537,0.348,-0.572,0.455,0.138,-0.28 (inactive),0.0242,0.0801 (inactive),0.0513 (inactive),-1.29 (inactive),-0.69 (inactive),0.924,-0.041,0.961,0.198,0.537
COc1ccc(COC(=O)NN=C2C[C@@H](O)[C@@H](O)[C@@H]3[C@@H]4C(=O)N(c5cccc(Oc6ccccc6)c5)C(=O)[C@@H]4CC[C@@H]23)cc1,0.177,-0.181,-0.0032,0.238,-0.823,-0.415,-0.201,-0.282,0.485,0.891 (inactive),-0.365,-0.201 (inactive),0.791 (inactive),2.15 (inactive),0.087 (inactive),0.519,-0.162,0.574,-0.101,-1.38
